In PubChem BioAssay (NCI) one finds growth data, which are given here for 8 molecules.

Test systems include HCT-15 colon; HT29 colon; SNB-75 CNS; SNB-19 CNS; U251 CNS; PC-3 prostate; SK-MEL-5 melanoma; UACC-62 melanoma; LOX IMVI melanoma; SK-MEL-28 melanoma; SK-MEL-2 melanoma; EKVX NSCLC; SN12C renal; TK-10 renal; ACHN renal; CAKI-1 renal; A498 renal; CCRF-CEM leukemia; MOLT-4 leukemia; UO-31 renal.
Common to all, as to assay: NCI-60 one-dose screen, 48 h (100 = growth as untreated, 0 = no growth, -100 = all killed)
What all share (conditions): 10 µM

The panel holds about 83,000 compounds, 20% with a hit somewhere; the sample as a whole holds those more often.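 Each cell line was grown in a 96-well plate and treated with one concentration of compound for 48 hours. Values below 10 were considered active.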 A number with no mark means an inactive call. Calls of active or inactive are those of the source.

In the case of `O=C1Nc2ccc(F)cc2/C1=C/c1cccc(OCc2ccccc2)c1`, the growth was 0.287% (active) in the assay on HCT-15 colon; 20.6% in the assay on HT29 colon; 66.2% in the assay on SNB-75 CNS; 23.9% in the assay on SNB-19 CNS; 6.3% (active) with U251 CNS; 20.4% with PC-3 prostate. Also, the growth in the assay with SK-MEL-5 melanoma was -24.7% (active); with UACC-62 melanoma it was 16.5%; with LOX IMVI melanoma, -79.5% (active); with SK-MEL-28 melanoma, 36.2%; in the assay on SK-MEL-2 melanoma, -23.1% (active); in the assay on EKVX NSCLC, 18.4%. The growth in the assay on SN12C renal was 20.2%; in the assay on TK-10 renal, 70.9%; with ACHN renal it was 22.4%; in the assay with CAKI-1 renal it was 25.9%; in the assay with A498 renal, 80.2%; in the assay with CCRF-CEM leukemia, -4.49% (active). Moreover, the growth in the assay on MOLT-4 leukemia is 1.81% (active).

For `CN(C(=O)c1ccc(C(C)(C)C)cc1)c1sc2c(c1C#N)CCC(=O)C2`, the growth in the assay with HCT-15 colon is -68.6% (active); in the assay on HT29 colon, 113%; with SNB-75 CNS it was 98%; in the assay with SNB-19 CNS, 8.17% (active); in the assay with U251 CNS, -22.7% (active); in the assay on PC-3 prostate it was 2.52% (active). Also, the growth was -69.7% (active) in the assay on SK-MEL-5 melanoma; -43.7% (active) in the assay on UACC-62 melanoma; -71.5% (active) in the assay with LOX IMVI melanoma; 60.3% in the assay with SK-MEL-28 melanoma; 97.7% in the assay with SK-MEL-2 melanoma; 68.9% in the assay with EKVX NSCLC. Moreover, the growth with SN12C renal is 17.1%; in the assay on TK-10 renal, 23%; with ACHN renal, -45.8% (active); in the assay with CAKI-1 renal, 36.9%; with A498 renal, 97.6%; in the assay on CCRF-CEM leukemia, 8.93% (active). For the same molecule, in the assay with MOLT-4 leukemia, the growth was 29.8%.

`Cc1ccc(C(=O)NCCCNc2nc(Nc3ccc(N4CCN(C)CC4)cc3)nc3ccsc23)cc1`: the growth in the assay with HCT-15 colon was 2.1% (active); in the assay with HT29 colon it was 8.64% (active); in the assay on SNB-75 CNS, 71.9%; in the assay on SNB-19 CNS, 71.6%; in the assay on U251 CNS, 18.5%; in the assay with PC-3 prostate it was 37.9%. The growth with SK-MEL-5 melanoma was -15.2% (active); in the assay on UACC-62 melanoma, 24.1%; in the assay on LOX IMVI melanoma, -22.6% (active); in the assay with SK-MEL-28 melanoma it was -70.3% (active); in the assay on SK-MEL-2 melanoma, 81.8%; in the assay with EKVX NSCLC, 71.2%. Further, the growth in the assay with SN12C renal was 72.6%; in the assay with ACHN renal, 30.5%; in the assay on CAKI-1 renal it was 54%; with A498 renal, 137%; in the assay with CCRF-CEM leukemia, 4.37% (active).

For `COc1ccc(C(=O)Nc2sc3c(c2C#N)CCC(=O)C3)cc1C(F)(F)F`, the growth with HCT-15 colon is -69.8% (active); with HT29 colon it was -31.4% (active); in the assay with SNB-75 CNS, -15.2% (active); with SNB-19 CNS, -5.9% (active); in the assay with U251 CNS it was 3.33% (active); with PC-3 prostate, 8.45% (active). The growth in the assay on SK-MEL-5 melanoma was -92.2% (active); in the assay on UACC-62 melanoma, -25.5% (active); with LOX IMVI melanoma, -15% (active); with SK-MEL-28 melanoma, -12.6% (active); with SK-MEL-2 melanoma, -17.6% (active); in the assay on EKVX NSCLC, -0.293% (active). In addition, the growth in the assay with UO-31 renal was -18.2% (active); in the assay on TK-10 renal, 15.1%; in the assay with ACHN renal, -29.9% (active); in the assay with CAKI-1 renal, -28.1% (active); in the assay on A498 renal, 63.3%; with CCRF-CEM leukemia it was 5.05% (active). Moreover, in the assay on MOLT-4 leukemia, the growth was 3.42% (active).

In the case of `O=c1cc(-c2ccccc2)oc2cc(OCCCCNCc3ccccc3)cc(O)c12`, the growth with HCT-15 colon is -86.1% (active); in the assay with HT29 colon, -55.4% (active); with SNB-75 CNS, 53.4%; in the assay with SNB-19 CNS, 67.2%; in the assay with U251 CNS, -64.7% (active); in the assay with PC-3 prostate it was -8.47% (active). Further, the growth with SK-MEL-5 melanoma was -99.9% (active); with UACC-62 melanoma it was -68.7% (active); in the assay with LOX IMVI melanoma, -99.9% (active); in the assay with SK-MEL-28 melanoma, -69.7% (active); in the assay with SK-MEL-2 melanoma it was 53.1%; in the assay on EKVX NSCLC, 25.1%. Further, the growth was 37% with UO-31 renal; 59.9% in the assay with ACHN renal; 25.7% with CAKI-1 renal; 37.6% in the assay on A498 renal; 2.88% (active) in the assay with CCRF-CEM leukemia; -0.919% (active) in the assay on MOLT-4 leukemia.

For `Cn1cc(-c2cc(N)n3nc(-c4c[nH]c5ccc(Br)cc45)cc3n2)c2cccnc21`, the growth is -77% (active) in the assay on HCT-15 colon; -81.7% (active) in the assay with HT29 colon; -73.1% (active) with SNB-75 CNS; -83.5% (active) with SNB-19 CNS; -83.9% (active) with U251 CNS; -45.9% (active) in the assay with PC-3 prostate. The growth in the assay on SK-MEL-5 melanoma was -98.3% (active); with UACC-62 melanoma, -93.9% (active); in the assay on LOX IMVI melanoma, -95.6% (active); in the assay with SK-MEL-28 melanoma, -95.8% (active); with SK-MEL-2 melanoma, -56.4% (active); in the assay on EKVX NSCLC it was -86.7% (active). For the same molecule, the growth with UO-31 renal is -78.8% (active); in the assay with TK-10 renal, -85.9% (active); in the assay with ACHN renal, -98.9% (active); in the assay with CAKI-1 renal, -60.7% (active); in the assay on A498 renal, -85.9% (active); with CCRF-CEM leukemia, -19.1% (active).

As for `COc1cccc(/C=N/NC(=O)c2ccc3nc(-c4ccc(Cl)cc4)[nH]c3c2)c1O`, the growth in the assay on HCT-15 colon was 4.8% (active); in the assay with HT29 colon it was -79.7% (active); in the assay with SNB-75 CNS it was -81.8% (active); in the assay with SNB-19 CNS, -98.6% (active); in the assay with U251 CNS, -90.8% (active); in the assay on PC-3 prostate, -55.1% (active). The growth with SK-MEL-5 melanoma was -98% (active); in the assay on UACC-62 melanoma it was -92% (active); with LOX IMVI melanoma it was -97.2% (active); with SK-MEL-28 melanoma, -98.3% (active); in the assay with SK-MEL-2 melanoma, -95.1% (active); with EKVX NSCLC it was -53.8% (active). The growth with UO-31 renal is -2.17% (active); in the assay on TK-10 renal it was -11.1% (active); in the assay with ACHN renal, -34% (active); in the assay on CAKI-1 renal it was -66.1% (active); in the assay with A498 renal it was -69.1% (active); in the assay on CCRF-CEM leukemia, -40.6% (active). In addition, the growth in the assay with MOLT-4 leukemia is -50.4% (active).

Turning to `COc1ccc2nc(Nc3cccc(NC(=O)c4ccc(CN5CCN(C)CC5)c(C(F)(F)F)c4)c3)ccc2c1`, the growth in the assay with HCT-15 colon was -83.4% (active); with HT29 colon, -73.9% (active); with SNB-75 CNS, -39.5% (active); in the assay on SNB-19 CNS it was -96.8% (active); with U251 CNS it was -77.5% (active); with PC-3 prostate, -8.06% (active). The growth in the assay with SK-MEL-5 melanoma is -100% (active); in the assay with UACC-62 melanoma it was -93% (active); with LOX IMVI melanoma it was -100% (active); in the assay on SK-MEL-28 melanoma, -96.9% (active); in the assay with EKVX NSCLC, -98% (active); in the assay on SN12C renal, -92.6% (active). Moreover, the growth was -48.2% (active) in the assay on UO-31 renal; -44.4% (active) in the assay on TK-10 renal; -94.8% (active) with ACHN renal; -33.7% (active) in the assay on CAKI-1 renal; -42.3% (active) in the assay with A498 renal; -10.5% (active) in the assay on CCRF-CEM leukemia. Further, the growth with MOLT-4 leukemia is -44.6% (active).
